TDP1 cell CPT: growth inhibition of DT40 Tdp1-/-;hTDP1 cells with camptothecin (screen for TDP1 inhibitors); chicken DT40 Tdp1-/-;hTDP1 cells + 20 nM CPT, ATP luminescence, 48 h; Potency, µM (series often up to 46.2 µM), for the others: top-dose activity change, negative = growth inhibition, hits mostly inhibitors; 420,000 compounds, 12% hits; also: nearly all actives have a fitted effect of over 55% in size
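Chicken DT40 Tdp1-/- cells stably complemented with human TDP1 were seeded at 400 cells/well in medium containing 20 nM camptothecin, exposed to pin-transferred compounds, and grown at 37 °C for at least 48 hr. Viability was read as ATP luminescence.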
ELG1 DNA repair: blocks ELG1-dependent DNA repair in HEK293T cells; HEK293T ELG1-luciferase reporter, luminescence, 16 h; DNA damage induced by 5-fluorouridine; Potency, µM (doses to about 46.1 µM), for the others: at the top dose activity change, negative = inhibition, actives largely listed as inhibitors; 330,000 compounds, 2.3% hits; also: nearly all actives have a fitted effect of over 55% in size
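In this reporter screen, reduction of luminescence relative to DMSO vehicle indicated activity. Compounds and 5-fluorouridine were added together to 2,000 cells per well, incubated for 16 hr at 37 °C, then developed with ONE-Glo.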
Gal4-VP16 FLuc: counter-screen for ROR gamma inhibitors: Gal4-VP16 reporter; 310,000 compounds, 3.5% hits; Drosophila S2 Gal4-VP16 UAS-luciferase, luminescence, 20 h; Potency, µM (doses to about 53.6 µM), for the others: at the top dose activity, negative = inhibition, most hits filed as inhibitors;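 also: Gal4-VP16 expression switched on by copper sulfate through the metallothionein promoter; nearly all actives have a fitted effect of over 50% in size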
ALOX12 inh: ALOX12 (human) lipoxygenase inhibition | purified 12hLO, xylenol orange hydroperoxide absorbance | P18054 | Potency, µM (doses to about 108 µM), for inactives: at the highest dose activity change, negative = inhibition, most hits filed as inhibitors | 580,000 compounds, 1.1% hits | AID 1671190
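Hydroperoxide product was detected by ferrous iron/xylenol orange as the 573 to 405 nm absorbance ratio. Arachidonic acid at 40 uM (final) was turned over for 30 min at room temperature by 150 nM human 12hLO, pH 7.0 Hepes buffer, after 15 min compound preincubation.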
RORgamma inh: inhibitors of mouse ROR gamma transcriptional activity. AID 2551. Drosophila S2 Gal4-RORgamma UAS-luciferase reporter, 20 h. P51450. Potency, µM (doses to about 53.6 µM), without a hit: at the highest dose activity change, negative = inhibition, usual class: inhibitors. 310,000 compounds, 5.4% hits; also: nearly all actives have a fitted effect of over 60% in size
Target sequence (P51450 whole entry, looked up, the tested form may be a part): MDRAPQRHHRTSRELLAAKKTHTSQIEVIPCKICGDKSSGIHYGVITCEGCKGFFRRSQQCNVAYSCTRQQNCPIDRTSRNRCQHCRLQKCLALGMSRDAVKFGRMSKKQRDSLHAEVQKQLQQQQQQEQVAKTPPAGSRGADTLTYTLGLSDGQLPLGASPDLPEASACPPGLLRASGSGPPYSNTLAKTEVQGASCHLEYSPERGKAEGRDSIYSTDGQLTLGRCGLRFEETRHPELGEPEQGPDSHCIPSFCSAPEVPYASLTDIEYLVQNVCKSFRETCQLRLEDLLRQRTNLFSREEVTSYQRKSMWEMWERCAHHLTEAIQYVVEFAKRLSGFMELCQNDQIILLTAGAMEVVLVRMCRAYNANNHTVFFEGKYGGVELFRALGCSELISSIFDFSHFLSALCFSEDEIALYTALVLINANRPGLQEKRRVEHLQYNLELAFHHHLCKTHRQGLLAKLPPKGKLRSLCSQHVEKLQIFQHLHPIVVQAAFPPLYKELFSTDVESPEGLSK
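Drosophila S2 cells stably expressing Gal4-DBD/mouse RORγ fusion under metallothionein promoter plus UAS-luciferase; compound 1 h, then 700 uM CuSO4 induction for 20 h at ambient temperature; inhibition read as reduced luminescence.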
TDP1 cell noCPT: qHTS for Inhibitors of human tyrosyl-DNA phosphodiesterase 1 (TDP1): qHTS in cells in absence of CPT; Potency, µM (titrated, usually from 46.2 µM), without a hit: top-dose activity change, negative = growth inhibition, hits mostly inhibitors; 420,000 compounds, 15% hits; DT40 Tdp1-/- hTDP1 cells, no CPT, ATP luminescence, 48 h; AID 686978, 2013; also: nearly all actives have a fitted effect of over 55% in size
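DT40 Tdp1-/-;hTDP1 cells, no CPT (DMSO vehicle only), 400 cells/well; compounds pin-transferred; ≥48 hr, 37 °C; CellTiter-Glo 30 min RT dark, luminescence read.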
The depositor's hits bear a star; [ ] = another dose, or the depositor's remark. A selection: hits, their analogues and other compounds. The true share with any hit is near 15%. Calls follow the shape of the dose curve; as a rule, active = well fitted curve in the direction sought with a large enough effect; inconclusive = small, poorly fitted or top-dose-only effect, or another doubt; inactive = no such curve, though single readings can be large; an effect the other way counts as inactive or inconclusive. % is scaled to controls: 0 for no effect and ±100 for the full control effect; potency is read from the fitted curve at half-maximal effect.

What do the screens show for `CCOc1ccc(C(=O)Nc2cccc3ncccc23)cc1Cl`?
TDP1 cell CPT: 23µM*; ELG1 DNA repair: 1%; Gal4-VP16 FLuc: 5%; ALOX12 inh: 10%; RORgamma inh: 5%[1.91 µM]; TDP1 cell noCPT: inconclusive

How did CC(C)c1ccc(Nc2ncnc3onc(-c4ccc(F)cc4)c23)cc1 do in these assays?
TDP1 cell CPT: 18µM*; ALOX12 inh: -5%; TDP1 cell noCPT: inconclusive

What do the screens show for `Oc1c(C(c2ccccn2)N2CCC(Cc3ccccc3)CC2)cc(Cl)c2cccnc12` (configuration not stated)?
TDP1 cell CPT: 4.1µM*; ELG1 DNA repair: inconclusive; Gal4-VP16 FLuc: inconclusive; ALOX12 inh: inconclusive; RORgamma inh: inconclusive; TDP1 cell noCPT: 2.9µM*

How did CCCCOc1nnc(-c2ccc(OCC)cc2)c2ccccc12 do in these assays?
TDP1 cell CPT: inconclusive; ALOX12 inh: -11%; TDP1 cell noCPT: inconclusive

What do the screens show for `CCOc1ccccc1N1CCN(CC(=O)Nc2nccs2)CC1`?
TDP1 cell CPT: -18%; ALOX12 inh: -29%; TDP1 cell noCPT: -18%

Results for CCOc1ccc(C(=O)Nc2nc3ccccc3[nH]2)cc1OCC ?
TDP1 cell CPT: 21µM*; ELG1 DNA repair: inconclusive; Gal4-VP16 FLuc: 16µM*; ALOX12 inh: inconclusive; RORgamma inh: 1.4µM*; TDP1 cell noCPT: 8.2µM*

Results for CCOc1cccc(-c2c(C(=O)N/N=C(\C)c3cccs3)nnn2-c2nonc2N)c1 ?
TDP1 cell CPT: inconclusive; ELG1 DNA repair: 16µM*; Gal4-VP16 FLuc: inconclusive; ALOX12 inh: 4%; RORgamma inh: inconclusive; TDP1 cell noCPT: inconclusive

How did Cc1nc(C)c(C(=O)N2CCC(CCOc3ccccc3)C2)s1 (configuration not stated) do in these assays?
ALOX12 inh: 0%

What do the screens show for `Clc1nssc1=Nc1nncs1`?
TDP1 cell CPT: 5.8µM*; ELG1 DNA repair: 6%; ALOX12 inh: 4.5µM*; TDP1 cell noCPT: 7.3µM*

Results for COC[C@H]1NC(=O)CC[C@H]1C(=O)Nc1cccc(OC(F)(F)F)c1 ?
ALOX12 inh: 32%

What do the screens show for `Cc1sc(=NC(=O)c2ccco2)n(C)c1-c1ccc(Cl)cc1`?
TDP1 cell CPT: 12µM*; ELG1 DNA repair: inconclusive; Gal4-VP16 FLuc: -1%; ALOX12 inh: 11%; RORgamma inh: inconclusive; TDP1 cell noCPT: 12µM*

How did Cc1cc(C)c2c(-n3cccc3)c(C(=O)NCC(C)c3ccccc3)sc2n1 (configuration not stated) do in these assays?
TDP1 cell CPT: 21µM*; ALOX12 inh: 0%; TDP1 cell noCPT: 21µM*

Results for O=C(O)c1ccc(C(=O)C(=O)c2ccccc2)cc1 ?
TDP1 cell CPT: 2%; ELG1 DNA repair: -2%; Gal4-VP16 FLuc: -6%; ALOX12 inh: 0%; RORgamma inh: 11%; TDP1 cell noCPT: 16%

What do the screens show for `CCC(CNC(=O)c1c(C)nn(-c2ccccc2)c1Cl)c1ccccc1` (configuration not stated)?
TDP1 cell CPT: 23µM*; ELG1 DNA repair: 19%; Gal4-VP16 FLuc: 8%; ALOX12 inh: -7%; RORgamma inh: 15%; TDP1 cell noCPT: 21µM*

Results for CCc1ccc(N2CC(C(=O)OCC(=O)Nc3ccc(Cl)c(Cl)c3)CC2=O)cc1 (configuration not stated) ?
ALOX12 inh: 3%

Results for CCOCCCNC(=O)c1ccc(-n2c(-c3ccccc3)cc3c2CCCC3)cc1 ?
TDP1 cell CPT: 9.2µM*; ALOX12 inh: -2%; TDP1 cell noCPT: 8.2µM*

How did CCOc1ccccc1CN1CCCC(c2nc(-c3cccnc3)no2)CCNC(=O)CC1 (configuration not stated) do in these assays?
ALOX12 inh: 12%

How did CCOC(=O)c1sc(NC(=O)Nc2cccc(Cl)c2)cc1C do in these assays?
TDP1 cell CPT: 10µM*; ELG1 DNA repair: inconclusive; Gal4-VP16 FLuc: inconclusive; ALOX12 inh: -16%; RORgamma inh: -91%; TDP1 cell noCPT: 9.2µM*

How did Cc1cc(/C=C2\SC(=O)N(C)C2=O)c(C)n1-c1ccc(S(N)(=O)=O)cc1 do in these assays?
TDP1 cell CPT: 18µM*; ELG1 DNA repair: -10%; Gal4-VP16 FLuc: 1%; ALOX12 inh: inconclusive; RORgamma inh: inconclusive; TDP1 cell noCPT: 9.2µM*

Results for Cc1ccc(S(=O)(=O)N2CCC(Oc3ncccc3C(=O)N(C)C)C2)cc1F (configuration not stated) ?
ALOX12 inh: 33%

What do the screens show for `CC(=O)O[C@@]1(C(C)=O)CCC2C3C=C(Cl)C4=CC(=O)CC[C@]4(C)C3CC[C@]21C` (some centres not stated)?
TDP1 cell CPT: inconclusive; Gal4-VP16 FLuc: -1%; RORgamma inh: -1%; TDP1 cell noCPT: inconclusive

How did COC(=O)[C@@]12CCCN1[C@H](c1ccc(-c3ccccc3)c(OC)c1)[C@H]1C(=O)N(C)C(=O)[C@H]12 do in these assays?
TDP1 cell CPT: inconclusive; ELG1 DNA repair: 10%; ALOX12 inh: 13µM*; TDP1 cell noCPT: -29%

What do the screens show for `COc1ccc(-n2nc([N+](=O)[O-])c(=NCc3ccco3)n2O)cc1`?
TDP1 cell CPT: 7%; ELG1 DNA repair: inconclusive; Gal4-VP16 FLuc: -16%; ALOX12 inh: 1%; RORgamma inh: -15%; TDP1 cell noCPT: -24%

How did Cc1cc(=O)oc2cc(OCC(=O)NC(=O)NC3CCCCC3)ccc12 do in these assays?
ALOX12 inh: -6%

Results for Cc1ccc(C)c(N2CCN(S(=O)(=O)c3ccc(C(=O)N(C)C)s3)CC2)c1 ?
TDP1 cell CPT: 18µM*; ALOX12 inh: -6%; TDP1 cell noCPT: 16µM*

How did COc1ccc(NC(=O)CSc2nc(-c3cccs3)cc(C(F)(F)F)n2)c(OC)c1 do in these assays?
TDP1 cell CPT: 16µM*; ALOX12 inh: -9%; TDP1 cell noCPT: 21µM*

How did Cc1ccc(Nc2ccc(N3CCN(C(=O)c4ccc([N+](=O)[O-])cc4Cl)CC3)nn2)cc1 do in these assays?
TDP1 cell CPT: 21µM*; ALOX12 inh: -72%; TDP1 cell noCPT: 18µM*

What do the screens show for `Cc1cccc(Cn2nnc3c(=O)[nH]c(C4CCCN(C(=O)c5ccccc5Cl)C4)nc32)c1` (configuration not stated)?
TDP1 cell CPT: 26µM*; ALOX12 inh: inconclusive; TDP1 cell noCPT: inconclusive
